# Laboratory results from PubChem BioAssay (Tox21).
# Results filed as inconclusive are left out. Values without a mark were called inactive. Activity calls are given as the source filed them. Calls come from the whole dose curve.
# Assay: qHTS assay to identify small molecule agonists of the progesterone receptor (PR) signaling pathway - cell viability counter screen (AID 1346799); note: nearly all actives have a fitted effect of over 45% in size
# Settings: PR-UAS-bla HEK293T viability, CellTiter-Glo luminescence, 16 h; series mostly up to 92.4 µM; activity change, negative = cytotoxicity: at the top concentration
# Description: National Center for Advancing Translational Sciences [NCATS]
# NIH Chemical Genomics Center [NCGC]
# U.S. Environmental Protection Agency [EPA]
# National Institutes of Environmental Health Sciences [NIEHS]
# National Toxicology Program [NTP]
# U.S. Food and Drug Administration [FDA]
# Progesterone receptor (PR), a nuclear hormone receptor, plays an important role in development, metabolic homeostasis and reproduction. It is activated by the steroid hormone progesterone. Endocrine disrupting chemicals (EDCs) and their interactions with steroid hormone receptors like PR causes disruption of normal endocrine function. To identify the compounds that stimulate PR signaling, a PR-UAS-bla GripTite cell line i.e. PR-UAS-bla HEK293T (Invitrogen, Carlsbad, CA, USA) containing a beta-lactamase reporter gene under the control of an UAS response element was used to screen Tox21 10K compound library. The cytotoxicity of the Tox21 compound library against the PR-bla cell line was tested in parallel by measuring the cell viability using CellTiter-Glo assay in the same wells.
# Tox21 Assay Protocol Summary:
# PR-UAS-bla HEK293T cells were dispensed at 3,000 cells/5 uL of assay medium containing 2% charcoal stripped FBS per well into black wall/clear-bottom 1536-well plates using a Multidrop Combi (ThermoFisher Scientific, Waltham, MA) dispenser. After the assay plates were incubated at a 37C and 5% CO2 for 6 hr, 23 nL of compounds dissolved in DMSO, positive controls or DMSO only was transferred to the assay plate by a Pintool station (Kalypsys, San Diego, CA). The plates were incubated at 37C and 5% CO2 for 16 hr. Then 1 uL of LiveBLAzer B/G FRET substrate was added using a Flying Reagent Dispenser (FRD, Aurora Discovery, San Diego, CA), the plates were incubated at room temperature for 2 hours, and fluorescence intensity was measured by an Envision plate reader (PerkinElmer, Shelton, CT). For cell viability readout that measures cytotoxicity, 4 uL/well of CellTiter-Glo reagent was added into the assay plates using a FRD. After 30 min incubation at room temperature, the luminescence intensity in the plates was measured using a ViewLux (PerkinElmer) plate reader.
# % is set by controls: 0 for no effect and ±100 for the full control effect; potency is the fitted concentration of half-maximal effect.
Structure (SMILES),"activity change, negative = cytotoxicity",Potency
OC[C@H](Cc1cccc(O)c1)[C@H](CO)Cc1cccc(O)c1,-6.47%,–
ClCCCl,6.17%,–
O=Cc1ccc(Cl)c(Cl)c1,-14%,–
CCCCNC1CC(C)(C)NC(C)(C)C1,0.172%,–
NCCN1CCOCC1,-4.39%,–
C[Si](C)(C)C,0.901%,–
CC(C)OC(=O)CCCCC(=O)OC(C)C,-5.17%,–
CC(C)CC(=O)O,-4.52%,–
Nc1ccc2cc(S(=O)(=O)O)cc(O)c2c1,-7.25%,–
NS(=O)(=O)c1ccc(NC(=O)CCC(=O)O)cc1,6.25% [at 42.5 µM],–
CC(C)CC(C)CC(C)CC(C)COC(=O)c1ccccc1C(=O)OCC(C)CC(C)CC(C)CC(C)C (stereo not given),3.39%,–
CC(C)NCC(O)COc1cccc2[nH]ccc12 (stereo not given),-4.78% [at 42.5 µM],–
O=C(NCCc1c[nH]c2ccccc12)c1cccnc1,4.53% [at 42.5 µM],–
Cc1ccsc1/C=C/C1=NCCCN1C,-24.3% [at 42.5 µM],–
O=S(=O)(O)c1ccc2cc(O)c(S(=O)(=O)O)cc2c1,-7.16%,–
Oc1cn2c(n1)Nc1ccc(Cl)c(Cl)c1C2,10.9% [at 19 µM],–
On1nnc2ccccc21,–,1.37 µM (active)
Cc1ccc(C=O)cc1C,59.8%,–
O=C(/N=N/C(=O)OCc1ccccc1)OCc1ccccc1,12.9%,–
C[C@@H](Oc1ccc(CNC(=O)c2cccnc2Oc2ccc3c(c2)OCO3)c(F)c1)C(=O)O,0.999%,–

Structure (SMILES),"activity change, negative = cytotoxicity",Potency
Nc1ncnc(Nc2ccccc2)n1,5.08% [at 42.5 µM],–
CC(=C(CCOC(=O)C(C)C)SSC(CCOC(=O)C(C)C)=C(C)N(C=O)Cc1cnc(C)nc1N)N(C=O)Cc1cnc(C)nc1N,-16.8% [at 42.5 µM],–
CC(=O)NCc1c(I)c(NC(C)=O)c(I)c(C(=O)O)c1I,2.42% [at 42.5 µM],–
CNC(=O)[C@H]1O[C@@H](n2cnc3c(NCc4cc(Cl)ccc4OCc4cc(C)no4)ncnc32)[C@H](O)[C@@H]1N,-4.32%,–
O=C1c2cccc3c2[C@H](CCC3)CN1[C@@H]1CN2CCC1CC2,–,26.6 µM (active)
COCCOCCOCCOCCOCCO,8.65%,–
C#CC(C)N(C)C(=O)Nc1ccc(Cl)cc1 (stereo not given),-17.1%,–
N[C@@H](CCC(=O)N[C@@H](CS)C(=O)NCC(=O)O)C(=O)O,3.29% [at 19 µM],–
COc1cc2c(cc1OC)[C@@H]1CC(=O)[C@@H](CC(C)C)CN1CC2,-16.8% [at 42.5 µM],–
Cc1cccc2nccnc12,0.0535%,–
O=C1CC(c2ccc(Cl)cc2)CC(=O)N1,6.47% [at 42.5 µM],–
Cc1cccc(C)c1OCC(C)N (stereo not given),-11.8% [at 42.5 µM],–
NS(=O)(=O)c1cc2c(cc1Cl)CN(C1CCCCC1)C2=O,6.35% [at 42.5 µM],–
COc1ccc(S(=O)(=O)N2c3ccc(Cl)cc3[C@@](O)(c3ccccc3Cl)[C@H]2C(=O)N2CCC[C@@H]2C(N)=O)cc1OC,2.24% [at 42.5 µM],–
CCCC/C=C\CCCCCCCCCC=O,7.3%,–
O=C1c2ccccc2C(=O)c2cc(S(=O)(=O)O)ccc21,-3.55%,–
CC1COc2ccccc2N1 (stereo not given),-1.09%,–
COc1ccc2c(c1OC)C(=O)O[C@@H]2[C@H]1c2c(cc3c(c2OC)OCO3)CCN1C,5.33% [at 42.5 µM],–
C=CC(OCC)OCC,6.76%,–
CC(C)(C)c1nnc(NS(=O)(=O)c2ccc(N)cc2)s1,4.05% [at 42.5 µM],–
